hcDAF-12 act = H. contortus DAF-12 nuclear receptor activators, primary screen, cell-based, luminescence, HEK293, lit1-tk-luc reporter. activation, % at 6.8 µM. HEK293 hcDAF-12 lit1-tk-luc reporter; 0% DMSO, 100% Δ7-dafachronic acid. AID 652067, 2013. 1.4% of 370,000 active;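 active = activation above the mean of all tested compounds plus 3 SD, cut at about 5.5% in these data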;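 also: 100% = response to 3 µM Δ7-dafachronic acid high control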
ssDAF-12 act = S. stercoralis DAF-12 nuclear receptor activators, primary screen, cell-based, luminescence, HEK293, GRIP1 co-expression, lit1-tk-luc. Nuclear hormone receptor DAF-12 (Strongyloides stercoralis). HEK293 ssDAF-12/GRIP1 lit1-tk-luc reporter; % of 3 µM dafachronic acid response. activation, % at 6.8 µM. 1% of 370,000 active. AID 652126, 2013;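 active = activation above the mean over all tested compounds plus 3 SD, cut at about 0.9% in these data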;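 also: 0% = DMSO-only wells and 100% = 3 µM delta7-dafachronic acid wells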
DAX1 inh-1 = DAX1 (NR0B1) inhibitors, primary screen, cell-based, HEK293, Gal4-DAX1, luciferase luminescence; HEK293 Gal4-DAX1 luciferase reporter; inhibition, % at 6.75 µM; 0.99% of 340,000 active;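 active = inhibition above the mean over all tested compounds plus 3 SD, cut at about 4.2% in these data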;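 also: 0% = DAX1-transfected cells with DMSO and 100% = empty-vector control cells with DMSO; inhibition shows as a rise in luminescence from relieved DAX1 repression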
Target sequence (P51843 207-470 limits assumed): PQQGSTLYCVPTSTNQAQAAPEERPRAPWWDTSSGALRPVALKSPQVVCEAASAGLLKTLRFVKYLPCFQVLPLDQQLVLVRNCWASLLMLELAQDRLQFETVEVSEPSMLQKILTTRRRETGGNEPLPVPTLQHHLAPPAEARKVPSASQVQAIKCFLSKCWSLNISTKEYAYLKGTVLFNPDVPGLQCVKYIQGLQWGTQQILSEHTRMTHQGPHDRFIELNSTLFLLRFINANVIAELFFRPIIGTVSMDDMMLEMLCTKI
DAX1 inh-2 = DAX1 (NR0B1) inhibitors on StAR promoter, primary screen, cell-based, luminescence, SF-1 (NR5A1), full-length DAX-1. 1.1% of 370,000 active. HEK293T StAR-luciferase reporter, SF-1/DAX-1 repression relief. inhibition, % at 6.8 µM;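 active = inhibition above the mean over all tested compounds plus 3 SD, cut at about 3.6% in these data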;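 also: 0% = DAX-1 cells with DMSO and 100% = cells lacking DAX-1 with DMSO; higher inhibition means more luminescence from relief of DAX-1 repression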
hgDAF-12 ag = H. glycines DAF-12 receptor agonists, primary screen, cell-based, luminescence, HEK293, GAL4 fusion, UAS-luciferase; Nuclear hormone receptor DAF-12 (Heterodera glycines), GAL4 fusion; 1.8% of 370,000 active; HEK293 GAL4-hgDAF12 UAS-luciferase reporter, agonist luminescence; normalized to butyrate control; activation, % at 6.8 µM;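 active = activation above a cutoff set at the mean of all screened compounds plus 3 SD, cut at about 10% in these data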;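 also: 0% = DMSO wells and 100% = sodium butyrate wells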
hgDAF12 conf = H. glycines DAF-12 receptor agonists, confirmation, cell-based, luminescence, HEK293, GAL4-LBD fusion. 80% of 3,300 active. HEK293 GAL4-hgDAF12 luciferase reporter, agonist mode; percent of butyrate response. shares compounds with hgDAF-12 ag. activation, % at 6.8 µM;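 active = mean activation over triplicate wells above the hit cutoff derived from the earlier primary screen, cut at about 11% in these data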;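 also: 0% = DMSO low control and 100% = 2 mM sodium butyrate high control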
LXR ag 2 = LXR agonists, Gal4 luciferase reporter, confirmation, counter-screen for hgDAF-12 agonist project, cell-based, luminescence, HEK293, H. glycines campaign | shares compounds with hgDAF-12 ag | 24 h | activation, % at 6.8 µM | 3,300 tested, under 10 active | AID 743051, 2013;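 active = mean activation of the triplicate above a set limit carried over from the primary screen, none filed active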
* hit, by the source's call; / = no result given. Shown are actives, neighbours in structure and some others; about 4.1% of the full set was active somewhere.

SMILES | hcDAF-12 act | ssDAF-12 act | DAX1 inh-1 | DAX1 inh-2 | hgDAF-12 ag | hgDAF12 conf | LXR ag 2
Clc1ccc2nc3ccccc3cc2c1 | 3 | 0 | 0 | 0 | 4 | / | /
Cc1cc2nc(-c3ccc[nH]c3=O)n(Cc3ccc(F)cc3)c2cc1C | 0 | -1 | 1 | 0 | 1 | / | /
C(=C\c1nc(-c2cccnc2)no1)/c1ccccc1 | 3 | 1.0* | 1 | 2 | 13* | 12* | 0
O=C(N/N=C/c1ccccn1)c1cc(-c2ccc3ccccc3c2)n[nH]1 | 5 | 0 | 1 | 3 | 22* | 1 | 0
CN(C)c1cccc(/C=C2\CC3(OC(=O)c4ccccc4)CCCN2C3)c1 (centres undefined) | -1 | -1 | / | 0 | 22* | 0 | 0
N#Cc1ccc(Nc2nc(-c3ccccc3)cs2)cc1 | 4 | 1 | / | -1 | 18* | 16* | 1
Cc1cc(=O)nc2c3ccccc3n(CC(=O)NCCCN3CCOCC3)n12 | / | / | 1 | / | / | / | /
CCC(C)NC(=O)Cn1c(COc2ccc(Cl)cc2Cl)nc2ccccc21 (centres undefined) | 3 | 0 | 0 | 3 | 16* | 17* | 1
O=C(c1cc([N+](=O)[O-])ccc1Cl)N1CCc2ccccc21 | 1 | 0 | 0 | -1 | 3 | / | /
CCCNC(=O)C1CC(c2ccccc2[N+](=O)[O-])=NO1 (centres undefined) | 3 | -1 | 1 | 0 | 2 | / | /
CC(C)(C)c1ccc(-c2noc(-c3ccno3)n2)cc1 | 5 | 0.9* | 8.3* | 2 | 13* | 15* | 1
Cc1cc(Cl)cc2sc(=S)[nH]c12 | 1 | 0 | 0 | 0 | 3 | / | /
O=C(/C=C/c1ccnc2ccccc12)c1cccs1 | 4 | 0 | 1 | 2 | 14* | 15* | 1
C/C(CC(=O)Nc1ccc(C)c(Cl)c1)=N\NC(=O)c1ccccn1 | 5 | 0 | -1 | 3 | 14* | 7 | 0
Cc1cnc(C(=O)Nc2ccc3c(c2)CCC3)cn1 | 4 | 0 | 1 | 4.1* | 14* | 17* | 1
COc1ccc(OCc2cc(C(=O)NC3Cc4ccccc4C3)no2)c(Cl)c1 | 2 | 0 | -1 | -1 | 15* | 2 | 0
O=C(NC1CCCC1)C(C1CC1)n1c(-c2cc3ccccc3[nH]2)nc2ccccc21 (centres undefined) | 6 | 1.0* | / | 3 | 22* | 14* | 0
COc1ccc(C(=O)Nc2cccc(OC(=O)c3ccco3)c2)cc1 | 4 | 0 | -1 | 2 | 14* | 14* | 1
Cc1nc2c(ccc3nc(NC(=O)C4CC4)sc32)s1 | 4 | -1 | 2 | 0 | 15* | 12* | 0
O=C(Nc1nc2ccccc2s1)Nc1ccc(F)cc1F | 6 | 0 | 3 | 1 | 14* | 15* | 1
COC(=O)c1c(NC(=O)CSc2nnc(Cn3nnc4ccccc43)n2C)sc(C)c1C | -1 | -1 | 1 | 1 | 0 | / | /
CCN(C[C@H]1[C@@H](c2ccc(C3=CCCC3)cc2)[C@H](CO)N1Cc1ccccn1)S(=O)(=O)c1ccccc1[N+](=O)[O-] | 0 | -1 | / | -2 | -2 | / | /
CC1=C(C)CC(C(=O)Nc2nc(-c3ccc(C)cc3C)c(C)s2)C(C(=O)O)C1 (centres undefined) | -2 | -1 | -1 | 0 | 0 | / | /
COc1ccc(NC(=O)c2cc(-c3cc(F)ccc3OC)n[nH]2)c(OC)c1 | 1 | -1 | / | -1 | -2 | / | /
CCOc1cc(/C=N/NC(=O)c2ccc(NC(=O)C3CC3)cc2)ccc1O | 3 | -1 | 0 | -2 | -2 | / | /
SMILES | hcDAF-12 act | ssDAF-12 act | DAX1 inh-1 | DAX1 inh-2 | hgDAF-12 ag | hgDAF12 conf | LXR ag 2
CN(CC(=O)Nc1c(Cl)cccc1Cl)C(=O)Cc1ccc(S(=O)(=O)N2CCOCC2)s1 | 1 | 0 | -1 | 0 | -4 | / | /
O=C(NC1CCC1)C1CCC(=O)N(Cc2cccc(F)c2)C1 (centres undefined) | -1 | -1 | 1 | -1 | -1 | / | /
COc1c(O)ccc(/C=N/NC(=O)c2ccc3c(c2)OCCO3)c1[N+](=O)[O-] | 2 | 0 | 3 | 2 | 15* | 9 | 0
CCCc1ccc(-c2cc(NC(=O)Cc3c[nH]c4ccccc34)ccc2Nc2cccnc2)cc1 | 2 | 0 | / | -1 | 2 | / | /
COc1ccccc1N1CCN(C2=Nc3cccc4cccc2c34)CC1 | -1 | 0 | 0 | 4.0* | 13* | 8 | 0
S=C(Nc1ccc(Cl)cc1)N1CCCCC1 | 3 | -1 | -1 | 0 | -1 | / | /
Cc1ccc(OCc2cc(C(=O)N3CCN(C4CCCC4)CC3)no2)cc1C | -1 | -1 | 2 | 0 | 4 | / | /
Cc1cc(C(=O)COC(=O)Cc2n[nH]c(=O)c3ccccc23)c(C)n1-c1cccc(C(F)(F)F)c1 | -4 | -2 | -2 | -1 | -3 | / | /
O=C1C=C(N2CCCCCC2)C(=O)N1c1ccc(Cl)cc1 | 5 | 0 | 4 | 2 | 15* | 5 | 1
COCCN(C(=O)c1ccc2c(c1)C(=O)N(c1ccccc1Cl)C2=O)c1c(N)n(CC(C)C)c(=O)[nH]c1=O | 0 | -1 | 0 | 0 | -1 | / | /
c1ccc(-c2cc3nccc(-c4ccccn4)n3n2)cc1 | 4 | 0 | 4 | 1 | 23* | 16* | 1
COc1cccc(-c2cnc3c(NC(C)=O)cc(-c4ccc(S(C)(=O)=O)cc4)cn23)c1 | 0 | -1 | / | -3 | -5 | / | /
Fc1ccccc1-c1nc2ccccc2[nH]1 | 2 | -1 | 4.9* | 3 | 15* | 12* | 1
NC(=O)C1CCN(c2nc(-c3ccc4c(c3)OCCCO4)cs2)CC1 | 2 | 0 | / | / | 17* | 18* | 1
C(=N\n1cnnc1)/c1cccs1 | 0 | -1 | 1 | 0 | -1 | / | /
O=c1c2c(nc3cc(-c4ccc(Br)cc4)[nH]n13)CCCC2 | 1 | 1.4* | 6.3* | 3.7* | 14* | 20* | 1
O=C(O)c1cccc(N/N=C/C2=C(Cl)c3cc(Cl)ccc3SC2)c1 | 5 | 1.4* | 0 | 4 | 16* | 19* | 1
CC(COc1ccc(S(C)(=O)=O)cc1)CN1CCC(C(O)(c2ccccc2)c2ccccc2)CC1 (centres undefined) | -1 | -2 | / | 0 | 0 | / | /
COc1ccccc1C(=O)NNC(=O)c1ccc2ccccc2c1 | 0 | -1 | 1 | 0 | 0 | / | /
COC(=O)c1ccccc1CC1Cc2cc3c(cc2C1=O)CCC3 (centres undefined) | 2 | 1.9* | 3 | 4.3* | 14* | 13* | 1

Assay outcomes from PubChem.
